# Counter-ions that a name gives are not always drawn.
# Test system: Saccharomyces cerevisiae BY4741 SeMeCo community
# Experiment: z-score of subpopulation abundance vs DMSO median, subpopulation auxotrophic for L; higher = larger share of this subpopulation than in DMSO controls
# Conditions: 10 µM; 24 h; SM minimal medium; subpopulation (auxotrophy): L
# Description: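 Fluorescent four-plasmid SeMeCo (self-establishing metabolically cooperating S. cerevisiae BY4741 community; plasmids pH-mRuby2, pL-mWasabi, pU-eCFP, pM-TagRFP657) was grown 24 h in minimal SM medium with each Selleck FDA-approved drug at 10 µM in 384-well plates. Cells were fixed and imaged by high-content confocal microscopy. For each auxotrophic subpopulation (and the prototroph), a z-score gives the deviation from the DMSO vehicle-control population median.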
row,SMILES,z-score of subpopulation abundance
1,Nc1nc(N)nc(NC2CC2)n1 [Cyromazine],0.49
2,C[C@H]1O[C@H](O[C@H]2[C@H](O)[C@@H](O)[C@@H](O)[C@H](O)[C@@H]2O)[C@@H](N)C[C@@H]1NC(=N)C(=O)O [Kasugamycin hydrochloride],0.8
3,CCOC(=O)Nc1ccc(NCc2ccc(F)cc2)cc1N [Retigabine],-0.58
4,CC(C)N(CCC(C(N)=O)(c1ccccc1)c1ccccn1)C(C)C (stereo not given) [Disopyramide],2.35
5,Nc1ccncc1 [4-Aminopyridine],0.44
6,NCCc1c[nH]c2ccc(O)cc12 [Serotonin HCl],-1.08
7,CCCCCCCCCCCCCCCC[n+]1ccccc1 [Cetylpyridinium Chloride],-2.16
8,O=[N+]([O-])C(Br)(CO)CO [Bronopol],-0.82
9,COc1ccc(C(CN(C)C)C2(O)CCCCC2)cc1 (stereo not given) [Venlafaxine HCl],0.66
10,CN1[C@@H]2CC[C@H]1C[C@@H](OC(=O)C(CO)c1ccccc1)C2 (stereo not given in full) [Atropine sulfate monohydrate],-0.2
11,COc1ccc2c3c([nH]c2c1)C(C)=NCC3 [Harmaline],2.48
12,CN(C)[C@@H]1C(=O)C(C(N)=O)=C(O)[C@@]2(O)C(=O)C3=C(O)c4c(O)cccc4[C@@](C)(O)[C@H]3[C@H](O)[C@@H]12 [Oxytetracycline Dihydrate],-0.76
13,CC[C@@]1(O)C(=O)OCc2c1cc1n(c2=O)Cc2cc3ccccc3nc2-1 [Camptothecin],-0.35
14,CC[C@H]1CN2CC[C@]3(C(=O)Nc4ccccc43)[C@@H]2C[C@@H]1/C(=C\OC)C(=O)OC [Rhynchophylline],-0.82
15,C=CC[C@]1(O)CC[C@H]2[C@@H]3CCC4=CC(=O)CCC4=C3C=C[C@@]21C [Altrenogest],0.59
16,C[N+](C)(C)CCCCCCCCCC[N+](C)(C)C [Decamethonium Bromide],-0.55
17,COC(=O)C1=CCCN(C)C1 [Arecoline HBr],0.3
18,C=CCN1C[C@H](C(=O)N(CCCN(C)C)C(=O)NCC)C[C@@H]2c3cccc4[nH]cc(c34)C[C@H]21 [Cabergoline],0.36
19,O=c1[nH]c2ccccc2n1CCCN1CCC(n2c(=O)[nH]c3cc(Cl)ccc32)CC1 [Domperidone],0.55
20,CN(C)[C@@H]1C(=O)C(C(N)=O)=C(O)[C@@]2(O)C(=O)C3=C(O)c4c(O)cccc4[C@@](C)(O)[C@H]3C[C@@H]12 [Tetracycline HCl],-0.47

row,SMILES,z-score of subpopulation abundance
1,CCCN1C[C@H](CSC)C[C@@H]2c3cccc4[nH]cc(c34)C[C@H]21 [Pergolide Mesylate],0.12
2,CC(NC(C)(C)C)C(=O)c1cccc(Cl)c1 (stereo not given) [Amfebutamone (Bupropion) HCl],0.13
3,CN(C)[C@@H]1C(=O)C(C(N)=O)=C(O)[C@@]2(O)C(=O)C3=C(O)c4c(O)cccc4[C@@](C)(O)[C@H]3[C@H](O)[C@@H]12 [Oxytetracycline (Terramycin)],0.2
4,CC(C)(O)C(Cl)(Cl)Cl [Chlorobutanol],0.36
5,C[C@@H]1O[C@@H](O[C@H]2C[C@@H](O)[C@]3(CO)[C@H]4[C@H](O)C[C@]5(C)[C@@H](C6=CC(=O)OC6)CC[C@]5(O)[C@@H]4CC[C@]3(O)C2)[C@H](O)[C@H](O)[C@H]1O [Ouabain],-0.43
6,CN1c2ccccc2C(NCCCCCCC(=O)O)c2ccc(Cl)cc2S1(=O)=O (stereo not given) [Tianeptine sodium],-0.37
7,C[C@@H]1CC[C@H]2[C@@H](C)C(=O)O[C@@H]3O[C@@]4(C)CC[C@@H]1[C@]32OO4 [Artemisinin],-0.11
8,CC[C@@H](C(N)=O)N1CCCC1=O [Levetiracetam],0
9,COc1cc2c(cc1OC)C1CC(=O)C(CC(C)C)CN1CC2 (stereo not given) [Tetrabenazine (Xenazine)],1.69
10,NC(=O)CN1CCCC1=O [Piracetam],1.45
11,N#Cc1nn(-c2c(Cl)cc(C(F)(F)F)cc2Cl)c(N)c1[S+]([O-])C(F)(F)F (stereo not given) [Fipronil],-0.6
12,N[C@@H]1C[C@H]1c1ccccc1 [Tranylcypromine (2-PCPA) HCl],-0.64
13,Cn1cc(C2=C(c3cn(C4CCN(Cc5ccccn5)CC4)c4ccccc34)C(=O)NC2=O)c2ccccc21,-1.15
14,"NCC(O)c1ccc(O)cc1 (racemic) [(+,-)-Octopamine HCl]",-0.17
15,C[N+]12CCC(CC1)C(OC(=O)C(O)(c1ccccc1)c1ccccc1)C2 (stereo not given) [Clidinium Bromide],0.14
16,CN1C(=O)COc2c(C(=O)NC3CN4CCC3CC4)cc(Cl)cc21 (stereo not given) [Azasetron HCl],0.07
17,Cc1cc(C(C#N)c2ccc(Cl)cc2)c(Cl)cc1NC(=O)c1cc(I)cc(I)c1O (stereo not given) [Closantel],1.28
18,CCN(C)C(=O)Oc1cccc([C@H](C)N(C)C)c1 [Rivastigmine],-0.94
19,COc1ccc(C(CN(C)C)C2(O)CCCCC2)cc1 (stereo not given) [Venlafaxine],-0.75
20,C=C[C@H]1CN2CC[C@H]1C[C@H]2[C@H](O)c1ccnc2ccccc12 [Cinchonidine],0.13
